Bioassay records as filed in PubChem BioAssay.
BLM helicase inh: blocks DNA unwinding by human BLM helicase; recombinant BLM DNA unwinding, fluorescence dequenching; Potency, µM (doses to about 56.1 µM), for the others: at the top dose activity change, negative = inhibition, actives largely listed as inhibitors; 350,000 compounds, 0.2% hits; AID 2528;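 further: plate controls were vehicle for no effect and no enzyme for full effect; nearly all actives have a fitted effect of over 35% in size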
WRN helicase inh: blocks human WRN helicase; Q14191; WRN helicase unwinding, fluorescent forked duplex, kinetic; Potency, µM (doses to about 114 µM), without a hit: at the top dose activity change, negative = inhibition, actives largely listed as inhibitors; 360,000 compounds, 0.46% hits; further: nearly all actives have a fitted effect of over 55% in size
Target sequence (Q14191 whole entry, looked up): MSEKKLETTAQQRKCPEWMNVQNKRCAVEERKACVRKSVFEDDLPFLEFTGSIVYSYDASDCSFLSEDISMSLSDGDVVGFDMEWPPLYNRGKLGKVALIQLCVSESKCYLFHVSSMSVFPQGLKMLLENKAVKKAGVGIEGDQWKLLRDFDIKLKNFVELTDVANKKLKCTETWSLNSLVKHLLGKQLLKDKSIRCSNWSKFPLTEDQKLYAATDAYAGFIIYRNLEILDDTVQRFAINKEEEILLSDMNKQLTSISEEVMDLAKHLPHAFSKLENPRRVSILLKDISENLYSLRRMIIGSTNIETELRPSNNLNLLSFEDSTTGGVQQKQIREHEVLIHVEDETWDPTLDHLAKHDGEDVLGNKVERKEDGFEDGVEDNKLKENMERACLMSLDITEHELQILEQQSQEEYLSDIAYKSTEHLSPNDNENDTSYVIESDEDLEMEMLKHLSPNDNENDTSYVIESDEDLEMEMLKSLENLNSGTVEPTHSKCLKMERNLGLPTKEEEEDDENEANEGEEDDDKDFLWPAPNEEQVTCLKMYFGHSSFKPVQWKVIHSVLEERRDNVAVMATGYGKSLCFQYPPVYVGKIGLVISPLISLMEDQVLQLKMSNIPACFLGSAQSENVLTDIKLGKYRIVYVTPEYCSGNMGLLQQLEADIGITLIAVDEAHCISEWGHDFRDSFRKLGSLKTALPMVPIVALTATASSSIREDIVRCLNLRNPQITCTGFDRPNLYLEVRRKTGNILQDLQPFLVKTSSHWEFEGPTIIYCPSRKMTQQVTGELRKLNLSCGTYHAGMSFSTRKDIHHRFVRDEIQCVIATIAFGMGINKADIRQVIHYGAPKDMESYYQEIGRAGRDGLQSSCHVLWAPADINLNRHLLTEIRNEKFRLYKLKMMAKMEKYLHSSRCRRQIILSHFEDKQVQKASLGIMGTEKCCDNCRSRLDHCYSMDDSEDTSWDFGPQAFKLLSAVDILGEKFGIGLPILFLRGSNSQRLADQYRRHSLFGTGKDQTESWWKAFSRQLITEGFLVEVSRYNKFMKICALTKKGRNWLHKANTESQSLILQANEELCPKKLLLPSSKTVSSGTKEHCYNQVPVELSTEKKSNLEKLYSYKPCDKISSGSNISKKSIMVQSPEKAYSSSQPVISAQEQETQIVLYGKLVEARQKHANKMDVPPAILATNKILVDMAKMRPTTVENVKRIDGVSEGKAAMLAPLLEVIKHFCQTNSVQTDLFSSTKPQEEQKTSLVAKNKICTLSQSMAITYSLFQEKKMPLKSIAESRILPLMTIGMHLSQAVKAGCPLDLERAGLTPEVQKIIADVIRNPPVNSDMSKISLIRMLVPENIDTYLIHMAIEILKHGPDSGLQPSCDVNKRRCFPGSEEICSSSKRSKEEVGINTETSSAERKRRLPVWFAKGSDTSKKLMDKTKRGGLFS
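Kinetic red-fluorescence monitoring (525/598 nm) tracks WRN helicase activity after 100 nM fluorophore-quencher forked duplex and 2 mM ATP are added to 20 nM enzyme pretreated 15 min at room temperature with compound.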
APE1 inh: blocks human APE1 abasic DNA cleavage. P27695. 350,000 compounds, 0.35% hits. Potency, µM (top dose mostly 65.8 µM), for inactives: at the highest dose activity change, negative = inhibition, actives largely listed as inhibitors. recombinant APE1, TAMRA/BHQ-2 abasic DNA cleavage fluorescence;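 further: plate controls were vehicle for no effect and reference inhibitor for full effect; nearly all actives have a fitted effect of over 55% in size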
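Compound pre-exposure to 0.75 nM APE1, 15 min at ambient temperature. Reaction initiated with 50 nM TAMRA/BHQ-2 THF substrate, read immediately in kinetic mode, 525 nm excitation, 598 nm emission.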
L3MBTL1 inh: blocks human L3MBTL1. Q9Y468. AlphaScreen L3MBTL1–H3K9me1 peptide binding. 230,000 compounds, 0.66% hits. AID 485360. Potency, µM (doses to about 57.1 µM), inactives show at the highest dose activity, negative = inhibition, hits mostly inhibitors; further: nearly all actives have a fitted effect of over 60% in size
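Read-out is AlphaScreen signal from streptavidin donor and nickel chelate acceptor beads (10 ug/mL final each) bridging L3MBTL1 (50 nM) and biotinylated K9-monomethylated H3(1-15) peptide (75 nM), after 30 min compound exposure at room temperature.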
RECQ1 inh-1: inhibitors of human RECQ1 DNA helicase; P46063; RECQ1 DNA unwinding, red fluorescence kinetic read; Potency, µM (series often up to 57.3 µM), without a hit: at the highest dose activity, negative = inhibition, hits mostly inhibitors; 240,000 compounds, 0.54% hits;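 further: plate controls were vehicle for no effect and no enzyme for full effect; nearly all actives have a fitted effect of over 30% in size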
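50 nM RECQ1T1 preincubated 15 min with compound in Tris pH 8.0 buffer with MgCl2, DTT, Tween-20 and 2.5 ug/ml poly(dI-dC); started with 200 nM TAMRA/BHQ-2 forked duplex and 2 mM ATP. Unwinding read as fluorescence (525/598 nm), two reads 2 h apart.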
RECQ1 conf: confirmation of human RECQ1 helicase inhibitors | 610 compounds, 28% hits | Potency, µM (doses to about 229 µM), for the others: top-dose activity change, negative = inhibition, actives largely listed as inhibitors | RECQ1 helicase DNA unwinding, fluorescence | shares compounds with RECQ1 inh-1; further: nearly all actives have a fitted effect of over 45% in size
RECQ1 ADP FP: ADP displacement flagged in RECQ1 inhibitor counter-screen; shares compounds with RECQ1 inh-1; ADP fluorescence polarization displacement counterscreen; Potency, µM (highest dose often 228 µM), for inactives: top-dose activity change, negative = inhibition, actives largely listed as inhibitors; 530 compounds, 27% hits; further: nearly all actives have a fitted effect of over 45% in size
RECQ1 inh-2: confirmation of human RECQ1 helicase inhibitors | shares compounds with RECQ1 inh-1 | recombinant RECQ1 DNA unwinding, red fluorescence | Potency, µM (series often up to 119 µM), for inactives: top-dose activity, negative = inhibition, most hits filed as inhibitors | 1,100 compounds, 15% hits | AID 504841; further: nearly all actives have a fitted effect of over 50% in size
An asterisk follows results filed as active; [ ] = another dose, or the depositor's remark. An excerpt weighted towards active compounds, which were near 0.92% of everything screened. The call rests on the fitted dose curve; in most records, active means well fitted curve in the direction sought with a large enough effect; inconclusive means small, poorly fitted or top-dose-only effect, or another doubt; inactive means no such curve, though single readings can be large; an effect the other way counts as inactive or inconclusive. Unless noted, on the % scale 0 is the no-effect control and ±100 the full control effect; potency means the concentration at half of the fitted maximal effect.

O=C1c2cc(O)cc(O)c2OC[C@@H]1c1ccc(O)c(O)c1 was read as BLM helicase inh 0.7%, APE1 inh inconclusive and RECQ1 inh-1 -9.4%.
For C/C(=N\Nc1nc2ccccc2[nH]1)c1ccc(C)o1 the results were BLM helicase inh -0.6%, WRN helicase inh -14.2%, APE1 inh 3.2%, L3MBTL1 inh -7.7% and RECQ1 inh-1 -9.9%.
CC(C)(C)c1ccc(C(=O)Nc2nc3nc(-c4ccccc4)cc(=O)n3[nH]2)cc1 was read as BLM helicase inh -4.5%.
`C=CC[C@@H]1C=C[C@H](Oc2ccc(C)cc2)[C@H](COC(=O)NCc2cccc3ccccc23)O1` gave BLM helicase inh -2.5%[12.4 µM], APE1 inh -8.3%[12.4 µM] and RECQ1 inh-1 inactive[11.5 µM].
O=C(O)c1ccc(NC(CSCc2ccc(F)cc2)C(=O)O)c([N+](=O)[O-])c1 (stereo unspecified) was read as BLM helicase inh 0.6%, WRN helicase inh -2.0%, APE1 inh -2.3%, RECQ1 inh-1 6.8%, RECQ1 conf 23.0% and RECQ1 ADP FP -5.6%.
`OC[C@@H]1[C@@H](c2ccccc2)C(c2ccccc2)=NN1c1ccccc1` gave BLM helicase inh -9.9%[75.6 µM], WRN helicase inh -1.0%, APE1 inh -16.3%, L3MBTL1 inh 71.8% and RECQ1 inh-1 -13.7%[81.1 µM].
CC1=Nc2ccccc2N=C(NC(=O)CSc2nnnn2-c2ccccc2)C1c1ccccc1 (stereo unspecified) was read as BLM helicase inh -10.8%, WRN helicase inh -1.3%, APE1 inh 13.7%, RECQ1 inh-1 3.0%, RECQ1 conf 0.3% and RECQ1 ADP FP 0.8%.
Screening COC/C=C/C1=CC2=CC(=O)C(C)(OC(=O)C3CCCC3)C(=O)C2=CO1 (stereo unspecified) returned BLM helicase inh 3.3%, WRN helicase inh 79.4µM*, APE1 inh inconclusive, RECQ1 inh-1 inconclusive and RECQ1 inh-2 inconclusive.
For Oc1ccc(-c2cn3ccccc3n2)cc1O the results were BLM helicase inh -2.9%, WRN helicase inh -9.7% and APE1 inh 21.5%.
For COC(=O)c1cc(OC)nc(OC)c1 the results were BLM helicase inh -0.1%, WRN helicase inh 7.3%, APE1 inh 2.8%, L3MBTL1 inh 2.9% and RECQ1 inh-1 -9.3%.
CC(C)CN(C[C@@H](OP(=O)(O)O)[C@H](Cc1ccccc1)NC(=O)O[C@@H]1CCOC1)S(=O)(=O)c1ccc(N)cc1 was read as BLM helicase inh 6.5%.
For N#Cc1c(-c2ccc(OCCOCCOCCN)cc2)no[n+]1[O-] the results were APE1 inh -3.6%.
Screening Cc1noc(NS(=O)(=O)c2ccc(N/C=C\C(=O)c3ccc(Br)cc3)cc2)c1C returned BLM helicase inh -11.2%, WRN helicase inh -24.3%, APE1 inh -0.9%, L3MBTL1 inh -18.4%, RECQ1 inh-1 inconclusive and RECQ1 inh-2 -21.6%.
Screening COc1ccc(C)cc1NC(=O)COC(=O)Cc1ccc(-c2ccccc2)cc1 returned BLM helicase inh -12.4%, WRN helicase inh -5.3%, APE1 inh 0.9%, L3MBTL1 inh 5.8%, RECQ1 inh-1 inconclusive and RECQ1 inh-2 -6.9%.
Screening CC1CCCN(S(=O)(=O)c2ccc3c(c2)CCN3C(=O)CCC(=O)O)C1 (stereo unspecified) returned BLM helicase inh -0.2%.
Screening c1ccc(Nc2cccc3c(Nc4ccccc4)cccc23)cc1 returned BLM helicase inh -19.7%, WRN helicase inh -6.3%, APE1 inh -7.1%, RECQ1 inh-1 inconclusive and RECQ1 inh-2 -14.8%.
`Cc1cccc(N2CCN(C(=O)CCS(=O)(=O)c3ccc(Br)cc3)CC2C)c1` (stereo unspecified) gave BLM helicase inh -28.3%, WRN helicase inh inconclusive, APE1 inh -2.0%, RECQ1 inh-1 35.5µM* and RECQ1 inh-2 39.8µM*.
`CNS(=O)(=O)c1ccc2nc(NC(=O)/C=C/c3ccco3)sc2c1` gave BLM helicase inh -4.2%, WRN helicase inh -9.2%, APE1 inh inconclusive, RECQ1 inh-1 inconclusive and RECQ1 inh-2 -20.6%.
`COc1ccc(OC2C=CC(C#Cc3ccc(Br)cc3)OC2CO)c(C(C)(C)C)c1` (stereo unspecified) gave BLM helicase inh -9.4%[12.4 µM], APE1 inh inconclusive and RECQ1 inh-1 -7.7%[11.5 µM].
For CCOc1c(OC(C)=O)ccc(/C=C/c2ccc3cccc(OC(C)=O)c3n2)c1[N+](=O)[O-] the results were BLM helicase inh -13.8%, WRN helicase inh -14.9%, APE1 inh -5.2%, L3MBTL1 inh -10.3%, RECQ1 inh-1 31.6µM* and RECQ1 inh-2 -11.5%.
For CCCCC1=CC2=CC(=O)C(C)(OC(=O)c3cccs3)C(=O)C2=CO1 (stereo unspecified) the results were BLM helicase inh -13.9%, WRN helicase inh -33.3%, APE1 inh -5.2% and RECQ1 inh-1 -17.7%.
COc1ccc(/C=C2\SC(=O)N(CC(=O)NNC(=O)c3ccccc3O)C2=O)cc1 was read as BLM helicase inh -2.8%, WRN helicase inh -3.3%, APE1 inh 16.3%, L3MBTL1 inh -5.3%, RECQ1 inh-1 2.82µM* and RECQ1 inh-2 inconclusive.
`CCCc1cc(=O)oc2cc(C)c(CN3CCCC3)c(O)c12` gave BLM helicase inh 25.1µM*, WRN helicase inh 39.8µM*, APE1 inh inconclusive, L3MBTL1 inh 8.91µM*, RECQ1 inh-1 12.6µM* and RECQ1 inh-2 inconclusive.
